The record followed here is the supplement of paper PMC8728848.

Common to all, as to test: glycan array binding signal (z-score within array); higher = stronger binding
Details in all cases: glycan notation: IUPAC condensed, linker removed

Assay [1] addresses GalNAc(b1-4)GlcNAc(b1-2)Man(a1-3)[GalNAc(b1-4)GlcNAc(b1-2)Man(a1-6)]Man(b1-4)GlcNAc(b1-4)GlcNAc. The gist of the method:
(§1)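 Columns mapping to the same glycan were averaged after glycan names were converted to IUPAC-condensed notation. The data come from 3228 arrays in the Consortium for Functional Glycomics database, limited to those with an available protein sequence. Binding is reported as a within-array Z-score averaged across arrays of one protein sequence and across linkers.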

Assay [2] addresses GlcA(b1-3)GlcNAc. The gist of the method: as §1
In assay [3] the target is GlcNAc(b1-3)Gal(b1-4)GlcNAc(b1-3)Gal(b1-4)GlcNAc(b1-2)Man(a1-3)[GlcNAc(b1-3)Gal(b1-4)GlcNAc(b1-3)Gal(b1-4)GlcNAc(b1-2)Man(a1-6)]Man(b1-4)GlcNAc(b1-4)[Fuc(a1-6)]GlcNAc. The gist of the method: as §1
Assay [4] addresses GlcNAc(b1-3)Gal(b1-4)GlcNAc(b1-3)Gal(b1-4)GlcNAc(b1-3)Gal(b1-4)GlcNAc(b1-2)Man(a1-3)[GlcNAc(b1-3)Gal(b1-4)GlcNAc(b1-3)Gal(b1-4)GlcNAc(b1-3)Gal(b1-4)GlcNAc(b1-2)Man(a1-6)]Man(b1-4)GlcNAc(b1-4)GlcNAc. The gist of the method: as §1
For assay [5], the target named is GlcNAc6S(b1-3)Gal(b1-4)GlcNAc. The gist of the method:
as §1

For assay [6], the target named is Man(a1-3)[Man(a1-6)]Man(a1-6)[Man(a1-2)Man(a1-3)]Man(b1-4)GlcNAc(b1-4)GlcNAc. The gist of the method: as §1
Assay [7] deals with Man(a1-6)Man. The gist of the method:
as §1

For assay [8], the target named is Neu5Ac(a2-3)Gal(b1-4)GlcNAc(b1-2)Man(a1-3)[Neu5Ac(a2-6)Gal(b1-4)GlcNAc(b1-2)Man(a1-6)]Man(b1-4)GlcNAc(b1-4)GlcNAc. The gist of the method: as §1
Assay [9] concerns the target Neu5Ac(a2-3)Gal(b1-4)GlcNAc(b1-2)[Neu5Ac(a2-3)Gal(b1-4)GlcNAc(b1-4)]Man(a1-3)[GlcNAc(b1-4)][Neu5Ac(a2-3)Gal(b1-4)GlcNAc(b1-2)[Neu5Ac(a2-3)Gal(b1-4)GlcNAc(b1-6)]Man(a1-6)]Man(b1-4)GlcNAc(b1-4)GlcNAc. The gist of the method:
as §1

Assay [10] concerns the target Neu5Ac(a2-3)Gal(b1-4)GlcNAc(b1-3)Gal(b1-4)GlcNAc(b1-3)Gal(b1-4)GlcNAc. The gist of the method:
as §1

Assay [11] addresses Neu5Ac(a2-3)Gal(b1-4)GlcNAc(b1-3)Gal(b1-4)[Fuc(a1-3)]GlcNAc. The gist of the method:
as §1

Assay [12] concerns the target Neu5Ac(a2-3)Gal(b1-4)GlcNAc6S. The gist of the method: as §1
The target of assay [13] is Neu5Ac(a2-3)[GalNAc(b1-4)]Gal(b1-4)GlcNAc(b1-3)GalNAc. The gist of the method: as §1
Assay [14] addresses Neu5Ac(a2-6)Gal(b1-4)GlcNAc(b1-3)Gal(b1-4)GlcNAc(b1-3)Gal(b1-4)GlcNAc(b1-2)Man(a1-3)[Neu5Ac(a2-6)Gal(b1-4)GlcNAc(b1-3)Gal(b1-4)GlcNAc(b1-3)Gal(b1-4)GlcNAc(b1-2)Man(a1-6)]GalNAc. The gist of the method: as §1
Assay [15] addresses Neu5Ac(a2-6)Gal(b1-4)GlcNAc(b1-3)Gal(b1-4)GlcNAc(b1-3)[Neu5Ac(a2-6)Gal(b1-4)GlcNAc(b1-3)Gal(b1-4)GlcNAc(b1-6)]GalNAc. The gist of the method:
as §1

Assay [16] concerns the target Neu5Ac(a2-6)Gal(b1-4)GlcNAc(b1-6)GalNAc. The gist of the method: as §1
Assay [17] addresses Neu5Ac(a2-6)Gal(b1-4)GlcNAc(b1-6)[Gal(b1-3)GlcNAc(b1-3)]Gal(b1-4)Glc. The gist of the method: as §1
Assay [18] concerns the target Neu5Ac(a2-8)Neu5Ac(a2-3)Gal(b1-4)Glc. The gist of the method: as §1
The target in assay [19] is Neu5Ac(a2-8)Neu5Ac(a2-8)Neu5Ac(a2-3)Gal(b1-4)Glc. The gist of the method: as §1
Assay [20] concerns the target Neu5Ac9Ac(a2-3)Gal(b1-4)GlcNAc. The gist of the method:
as §1

The target in assay [21] is Neu5Gc(a2-8)Neu5Gc(a2-3)Gal(b1-4)GlcNAc. The gist of the method: as §1

Only a selection was taken, and the strongest signals are over-represented in it overall.

B1: Protein L(B1-B4) (Finegoldia magna), Q51912 (protein)
chain: KEETPETPETDSEEEVTIKANLIFANGSTQTAEFKGTFEKATSEAYAYADTLKKDNGEYTVDVADKGYTLNIKFAGKEKTPEEPKEEVTIKANLIYADGKTQTAEFKGTFEEATAEAYRYADALKKDNGEYTVDVADKGYTLNIKFAGKEKTPEEPKEEVTIKANLIYADGKTQTAEFKGTFEEATAEAYRYADLLAKENGKYTVDVADKGYTLNIKFAGKEKTPEEPKEEVTIKANLIYADGKTQTAEFKGTFAEATAEAYRYADLLAKENGKYTADLEDGGYTINIRFAG
With B1, the “glycan array binding signal (z-score)” value in [1] was 1.49; in assay [2], -0.785; in assay [3], 3.07; in assay [4] it was 1.06; in [5] it was -0.336; in [6] it was 2.94. For the same molecule, the “glycan array binding signal (z-score)” value in assay [7] is -0.159; in [8] it was -1.02; in [9] it was -0.913; in assay [10], -1.05; in assay [11], -0.359; in [12] it was -0.92. Also, the “glycan array binding signal (z-score)” value was 0.809 in [13]; 3.91 in assay [14]; 2.86 in assay [15]; 3.08 in [16]; -0.606 in assay [17]; -1.15 in [18]. Further, the “glycan array binding signal (z-score)” value in [19] is 0.487; in [20] it was 0.223; in [21], -1.03.
